Laboratory results as given in PubChem BioAssay AID504847 (National Center for Advancing Translational Sciences (NCATS), 2011).
Among all 400,000 compounds or so, about 3,700 (0.93%) were called active. About 3% were inconclusive and are not listed. What follows is part of a selection rich in actives, with near analogues and random picks from the rest. Unmarked numbers belong to inactive results. Calls follow the shape of the dose curve; as a rule, active = well fitted inhibition curve with a large enough effect; inconclusive = small, poorly fitted or top-dose-only effect, or another doubt; inactive = no such curve, though single readings can be large or run the other way.

target: Vitamin D3 receptor (Homo sapiens) (UniProt P11473); assay: Inhibitors of the vitamin D receptor (VDR): qHTS; settings: VDR-SRC2-3 peptide fluorescence polarization, 2 h; max response, negative = inhibition: stronger effect = lower value
Summary of the method: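 The screen uses fluorescence polarization to detect compounds that interfere with recruitment of the SRC2-3 coactivator peptide to VDR; plates are read after 2 h at room temperature.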
% is scaled to controls: 0 for no effect and ±100 for the full control effect; potency is read from the fitted curve at half-maximal effect.

Sequence of Vitamin D3 receptor (Homo sapiens) (P11473 whole entry, looked up): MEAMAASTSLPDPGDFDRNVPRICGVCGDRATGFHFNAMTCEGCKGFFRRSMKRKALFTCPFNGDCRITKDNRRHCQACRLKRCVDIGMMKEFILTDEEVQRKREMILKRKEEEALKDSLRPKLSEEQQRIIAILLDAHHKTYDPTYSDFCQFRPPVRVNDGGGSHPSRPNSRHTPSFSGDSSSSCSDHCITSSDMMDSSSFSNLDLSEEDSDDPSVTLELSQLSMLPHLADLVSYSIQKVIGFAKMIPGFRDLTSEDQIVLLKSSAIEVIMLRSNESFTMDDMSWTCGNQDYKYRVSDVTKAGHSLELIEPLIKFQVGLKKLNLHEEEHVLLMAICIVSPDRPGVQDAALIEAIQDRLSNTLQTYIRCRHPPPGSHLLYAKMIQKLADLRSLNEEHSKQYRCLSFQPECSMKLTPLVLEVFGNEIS

Molecule | max response, negative = inhibition | Potency
CCOC(=O)C1(CCOC)CCN(Cc2cc3ccccc3s2)CC1 |  | 44.7 µM (active)
CCOc1ccc(NC(=O)c2c(NC(=O)Cc3ccccc3)sc3c2CCC(C)C3)cc1 (stereo unspecified) |  | 79.4 µM (active)
CC(Sc1nnnn1C1CCCCC1)C(=O)O (stereo unspecified) |  | 79.4 µM (active)
Cn1c(N)c(C(=O)COC(=O)/C=C/c2cccc(C(F)(F)F)c2)c(=O)n(C)c1=O | 8.93% | 
COc1cc(CNCCSc2nnnn2C)ccc1OCc1ccc(Cl)cc1Cl | 1.83% | 
CCOc1ccc(NC(=O)C2CCN(S(=O)(=O)c3cc(-c4noc(C)n4)ccc3C)CC2)cc1 | 15.5% | 
COc1ccccc1-c1nnc(SCC(N)=O)o1 | 10.5% | 
Oc1c(C(c2ccccn2)N2CCOCC2)ccc2cccnc12 (stereo unspecified) |  | 17.8 µM (active)
Cc1cc(C(=O)Nc2cccc(C(F)(F)F)c2)c2c(C)nn(-c3cccc(F)c3)c2n1 | -0.555% | 
CCOC(=O)c1c(S(=O)(=O)N2CCCC(C(=O)NCc3cccc(C)c3)C2)c(C)n(C)c1C (stereo unspecified) | 14.2% | 
CCOc1ccc(N(CC(=O)OC)S(=O)(=O)c2c(C)noc2C)cc1 |  | 89.1 µM (active)
CCOC(=O)C1(CCOC)CCN(Cc2ccc(C(=O)OC)cc2)CC1 | 15.5% | 
Cc1cc(C)c(-c2n[nH]c3c2C(c2ccccc2F)N(CCO)C3=O)c(O)c1 (stereo unspecified) | 7.23% | 
CCCOC(=O)c1ccc(N2C(=O)c3ccccc3C2=O)cc1 | -19.4% | 
O=C(NNC(=O)c1ccc2ccccc2c1)c1ccc(Cl)cc1 | 18.2% | 
COc1ccc(CNC(=O)CSc2nc3ccccc3nc2Cc2ccccc2)cc1 | -10.7% | 
COc1ccc(S(=O)(=O)Nc2ccccc2C(=O)N2CCCC2)cc1C | 4.61% | 
CCOc1ccc(NC(=O)CSc2c3c(nc4ccccc24)CCCC3)cc1 | 0.351% | 
Cc1c(Cl)cccc1NC(=O)c1noc2c1CCCC2 | -14.6% | 
CC1(C)Cc2ccccc2-c2[nH]c(=S)[nH]c(=O)c21 | -2% | 
CCOc1ccc(S(=O)(=O)NCCC(=O)NCC2CCCO2)cc1 (stereo unspecified) | -3.32% | 
Cc1c(Cl)cccc1-c1ccc(CNCCCSc2nnnn2C)o1 | 17.5% | 
Cc1ccc(Cn2c(C)nc3c(c2=O)c2nc4ccccc4nc2n3Cc2ccco2)cc1 |  | 56.2 µM (active)

Molecule | max response, negative = inhibition | Potency
CC1=C/C(=N\OS(=O)(=O)c2ccccc2)C=CC1=O |  | 31.6 µM (active)
O=C(c1cccc(Cl)c1)N1CCN(CCc2ccncc2)CC1 | 9.31% | 
Cc1ccc2nc(-c3ccc(C)c(NC(=O)Cc4ccccc4)c3)oc2c1 | -21.8% | 
O=C(C1CCC(Cn2c(=O)c3sccc3n(Cc3ccccc3F)c2=O)CC1)N1CCCCC1 (stereo unspecified) | 8.9% | 
H-EHIPA-OH | 2.51% | 
CCOc1cccc2cc(-c3cn4c(n3)sc3cc(C)ccc34)c(=O)oc12 | 10.9% | 
O=C(c1cccc(Br)c1)N1CCN(Cc2cc(=O)n3nc(-c4ccccc4)sc3n2)CC1 | 13% | 
COc1ccc(C2CC(=O)N(Cc3ccccc3C)c3c2c(C)nn3-c2nc(C)cc(C)n2)c(OC)c1 (stereo unspecified) | 5.38% | 
CC(C)Oc1ccc(NC(=O)c2cc3ccccc3o2)cc1 | 10.8% | 
Cc1cc(C)c(NC(=O)c2cc3sc(Cl)cc3n2C)c(C)c1 | -11% | 
COCCNC(=O)CSc1nc(-c2ccccc2)[nH]c1-c1ccc(C)cc1 | -12.4% | 
Cc1cccc(OP(=O)(Nc2c(C)n(C)n(-c3ccccc3)c2=O)Oc2cccc(C)c2)c1 | 10.3% | 
CCN1C(=O)c2ccccc2S(=O)c2ccc(C(=O)NCc3ccc(F)cc3)cc21 (stereo unspecified) | -17% | 
COc1ccccc1-c1nc(N2CCN(C)CC2)c2ccccc2n1 | -9.82% | 
CCOc1ccc(CNC(=O)c2cc(=O)[nH]c3ccc(S(=O)(=O)N4CCCCC4)cc23)cc1 | 6.6% | 
CC(Sc1nc(-c2ccccc2)cc(C(F)(F)F)n1)C(=O)Nc1ccc2c(c1)OCO2 (stereo unspecified) | -18.9% | 
COc1cc(CNC2CCCC2)c(Br)cc1OCc1ccccc1 | 18.9% | 
O=C1C=CC(=O)N1c1ccc(N2CCCCC2)cc1 |  | 17.8 µM (active)
COc1ccc(CNC(=O)COCc2cc(-c3cccs3)on2)cc1OC | 16.9% | 
Cc1nnc(Sc2nc3c(c(=O)[nH]c(=O)n3C)n2Cc2ccccc2)s1 | -19.6% | 
O=C(O)c1ccc(CSc2nc3cccnc3n2Cc2cccc(F)c2)cc1 | 9.37% | 
O=C(CSc1nc2ccccc2o1)N/N=C/c1ccccc1C(=O)O | -26.3% | 
COc1ccc(Cl)cc1NC(=O)C(C)Sc1nc2c(c(=O)[nH]1)CCCC2 (stereo unspecified) | 5.96% | 

Molecule | max response, negative = inhibition | Potency
Cc1ccc(NC(=O)CN2CCC(C(N)=O)CC2)cc1[N+](=O)[O-] | -4.1% | 
CCOC(=O)/C=C/c1ccc(C(F)(F)F)cc1S(=O)(=O)NC(C)(C)C |  | 79.4 µM (active)
CCOC(=O)c1ccc(NC(=O)c2c(NCc3cccs3)sc3c2CCCC3)cc1 | -5.89% | 
O=C1/C(=C\c2ccc([N+](=O)[O-])cc2)CS(=O)(=O)C/C1=C/c1ccc([N+](=O)[O-])cc1 |  | 39.8 µM (active)
O=C(O)c1ccccc1NC(=O)c1ccccc1-c1ccccc1C(=O)O | -22.4% | 
O=C(c1cc(-c2ccc(O)cc2)on1)N1CCOCC1 | 4.52% | 
O=C1/C(=C\c2ccc(O)cc2)CCC1CNc1ccc(Cl)cc1 (stereo unspecified) |  | 79.4 µM (active)
CN(C)c1ccc(N/C=C/C(=O)C(F)(F)F)cc1 |  | 25.1 µM (active)
CCOc1cccc(NC(=O)CSc2ncc(-c3ccc(Cl)cc3)[nH]2)c1 | -19.8% | 
CCc1nn(CC(=O)Nc2cccc(C)c2C)c(=O)c2cc3sccc3n12 | -8.74% | 
Cc1nc(-c2ccccc2)sc1C(=O)/C=C/c1ccccc1 |  | 79.4 µM (active)
CCC(Sc1nnc(-c2ccc(OC)cc2)c(-c2ccc(OC)cc2)n1)C(=O)NC1CCCCC1 (stereo unspecified) | 11.6% | 
Cc1ccc(S(=O)(=O)N2CCOCC2)cc1C(=O)Nc1ccccc1N1CCCC1 | -16.8% | 
CCCCS(=O)(=O)c1oc(-c2cccs2)nc1S(=O)(=O)c1ccccc1 |  | 10 µM (active)
OCC(CO)NC1C[C@](O)(CO)[C@@H](O)[C@H](O)[C@H]1O (stereo partly specified) | 1.5% | 
COc1ccccc1OCC(=O)Nc1nnc2n1CCS2 | -3.73% | 
CCOc1ccc(Nc2c(S(=O)(=O)c3ccccc3)cnc3ccccc23)cc1 | -2.09% | 
O=C(/C=C/c1cccc(F)c1)NC1CC1 | 0.0804% | 
O=C1C(c2ccccn2)=[N+]([O-])c2ccccc21 |  | 12.6 µM (active)
COc1cc(Nc2nc(-c3ccc(OC)c(OC)c3)nc3ccccc23)cc(OC)c1 | 19% | 
Cc1ccc(CS(=O)(=O)c2ncc(Cl)c(C(=O)Nc3nnc(C)s3)n2)cc1 |  | 25.1 µM (active)
O=C(c1cnn(-c2ccc(F)cc2)c1-n1cccc1)N1CCN(c2ccc(F)cc2)CC1 | -3.32% | 
COc1ccc(C2C(=O)N(C3CCCCC3)CC(=O)N2Cc2ccccc2Cl)cc1OC (stereo unspecified) | 5.49% | 

Molecule | max response, negative = inhibition | Potency
CN(Cc1ccccc1)C(=O)c1cc2c(=O)n(C)c3ccccc3c2s1 | -5.87% | 
COc1ccc(CNC(=O)C2=Cc3cccc(OC)c3OC2)cc1OC | -2.19% | 
Cc1ccc(C(=O)Nc2nc(-c3ccccc3)ns2)cc1 | 2.63% | 
N#Cc1c(-c2ccccc2)nc(SCc2cccc(C(F)(F)F)c2)[nH]c1=O |  | 79.4 µM (active)
CCN(CC)c1nc(C#N)nc(OC)n1 | -23.3% | 
COc1cc2c(cc1OC)CC(=O)N(CCCN(C)C[C@H]1Cc3cc(OC)c(OC)cc31)CC2 | 7.93% | 
CCOC(=O)C1CCN(C(=O)Nc2ccc(Cl)cc2)CC1 | 6.67% | 
CCOC(=O)Cc1csc(SCC(=O)Nc2ccc(C)cc2F)n1 | -24.6% | 
CCc1c(C)sc(NC(=O)C2c3ccccc3Oc3ccccc32)c1C(=O)OC(C)C | -13.1% | 
Nc1ccc2nc3c(=O)[nH]c(=S)[nH]c3nc2c1 |  | 79.4 µM (active)
CCN(CC)c1ccc(NC(=O)Cn2nc3c(cc2=O)CCCC3)c(C)c1 | 2.95% | 
Cc1c(Br)cc(C(=O)N2CCCCCC2)c(C)c1C | -2.34% | 
COc1ccc(Cn2c(=O)n(-c3ccccc3C)c(=O)c3c4c(sc32)CN(C(C)=O)CC4)cc1 | 7.19% | 
CCOC(=O)c1sc(NC(=O)CSc2nc(C)cc(C(F)(F)F)n2)c(C#N)c1C |  | 28.2 µM (active)
COc1ccc(CS(=O)/C(Cl)=C(/Cl)C(=O)Nc2ccc(OC)nc2)cc1 (stereo unspecified) |  | 20 µM (active)
COc1ccccc1OCCC(=O)OCC(=O)NCc1ccccc1 | -14.2% | 
O=C1N(Cc2ccccc2)c2ccc(Cl)cc2C1(O)c1c[nH]c2ccccc12 (stereo unspecified) | -7.22% | 
CCC1(c2ccccc2)NC(=O)N(CC(=O)c2ccc3c(c2)OCO3)C1=O (stereo unspecified) | 7.42% | 
O=C(c1ccc(CSc2ccccc2)cc1)N1CCCCCC1 | -7.06% | 
Cc1ccc(C)c(NC(=O)CSC2=Nc3ccccc3N=C(c3ccc(F)cc3)C2)c1 | 4.3% | 
O=C(O)C(c1ccccc1)N1C(=O)/C(=C\c2ccc(-c3cccc(Cl)c3)o2)SC1=S (stereo unspecified) |  | 79.4 µM (active)
CN(C)S(=O)(=O)N1CCN(c2ccc([N+](=O)[O-])cc2)CC1 | -2.16% | 
